From PubChem BioAssay AID652010 (The Scripps Research Institute Molecular Screening Center, 2013)
In all, about 370,000 compounds went through this assay and about 4,100 (1.1%) were called active. The full list was thinned out, with actives kept by preference. Values without a mark were called inactive.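 The calls were made as follows: active = inhibition above the mean over all tested compounds plus 3 SD (cut at about 3.6% in these data); inactive = the rest.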

Assay: DAX1 (NR0B1) inhibitors on StAR promoter, primary screen, cell-based, luminescence, SF-1 (NR5A1), full-length DAX-1 (AID 652010);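 also: 0% = DAX-1 cells with DMSO and 100% = cells lacking DAX-1 with DMSO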
Conditions: HEK293T StAR-luciferase reporter, SF-1/DAX-1 repression relief; at 6.8 µM; hits give high values

First: COC(=O)C1CN(CC(C)C)CCS(=O)(=O)N1Cc1ccc(C)cc1 (stereo not given)
Second: CC(C)CNC(=O)OCc1cn(Cc2ccc(F)cc2)nn1
The inhibition of the first is lower: -0.97% for the first, -0.13% for the second.

Compared with `O=C(CSc1nc2sc3c(c2c(=O)n1-c1ccccc1)CCCC3)NN=Cc1ccc(OCc2ccccc2)cc1`, `O=C(CSc1nnc(-c2cccc(Cl)c2)n1Cc1ccco1)Nc1ccc(OCc2ccccc2)cc1` is lower in inhibition: 0.1% for the first, -2.28% for the second.

Compared with `C=CCn1c(SCC(=O)/C(C#N)=C(\C)N)nc2sc(C)c(C)c2c1=O`, `C=CCn1c(SCC(=O)NCCCO)nc2sc3c(c2c1=O)CCC3` is higher in inhibition: -0.39% for the first, 0.03% for the second.

Going from `Cc1cc(C)cc(N(CCC#N)C(=O)CN2C(=O)NC3(CCCC3)C2=O)c1` to `C=CCN1C(=O)[C@@H](CC(=O)N2CCN(C(=O)c3ccco3)CC2)[C@]2(C(=O)OC)CCCCC=C12`, the inhibition rises from -0.09% to 0.15%.

Going from `COC(=O)Cc1nnn2c1[C@H](C)[C@H](c1ccccc1Br)OCC2` to `COc1cccc(Nc2nnc(SCC(=O)N3CC(C)OC(C)C3)s2)c1` (stereo not given), the inhibition rises from -0.78% to 0.08%.

Compared with `COc1ccc(/C=C2\CC3(OC(C)=O)CCCN2C3)cc1` (stereo not given), `COc1ccccc1Oc1ccc(N/C=C2/CCCC2=O)cc1` is lower in inhibition: 1.13% for the first, 0.78% for the second.

First: Cc1ccccc1NC(=O)Cn1nnc(-c2ccccc2F)n1
Second: COc1cc(CO)ccc1OCC(=O)Nc1cccc2ccccc12
The inhibition of the first is higher: -0.11% for the first, -3.43% for the second.

Going from `CC1CCCN(CC(O)COc2ccc3c(c2)OCO3)C1` (stereo not given) to `O=C1Nc2ccccc2OC1CC(=O)N1CCCCCCC1` (stereo not given), the inhibition falls from 0.13% to -0.39%.

Going from `CCOc1ccc(-n2c(SCC(=O)Nc3cc(C)c(NC(=O)c4ccccc4)cc3OC)nnc2-c2cccs2)cc1` to `CCOc1ccc(-n2c(SCC(=O)Nc3cc(C)c(NC(=O)c4ccccc4)cc3OC)nnc2-c2cccc(Cl)c2)cc1`, the inhibition rises from -3.08% to -2.96%.

Compared with `C#CCNC(=O)C[C@H]1C[C@@]2(C(=O)OC)C(=C[C@H](C(C)C)O[C@@H]2C2CC2)N(Cc2ccco2)C1=O`, `COC(=O)[C@]12C[C@H](CC(=O)NCc3ccccc3)C(=O)N(CCC3=CCCCC3)C1=C[C@H](C(C)C)O[C@@H]2C1CC1` is lower in inhibition: 0.65% for the first, -1.17% for the second.

Compared with `Clc1ccccc1-c1cc(COc2ccc3ccccc3c2)no1`, `CC(CCN1CCC(C(O)(c2ccccc2)c2ccccc2)CC1)Oc1ccc(Cl)cc1` (stereo not given) is lower in inhibition: 0.4% for the first, 0.18% for the second.

Going from `Clc1ccc(-c2cc(C3CCNCC3)[nH]n2)c(Cl)c1` to `CCOC(=O)N1CCN(C(=O)c2ccc3nc4cc(Cl)ccc4c(=O)n3c2)CC1`, the inhibition falls from -0.17% to -1.01%.

First: CCCC(=O)C1=C(N(C)c2ccccc2)CC(C)(C)C(C(=O)OC)C1=O (stereo not given)
Second: CN(C(=O)CSc1nnc(Nc2ccccc2)s1)C1CCS(=O)(=O)C1 (stereo not given)
The inhibition of the first is lower: 0.24% for the first, 0.34% for the second.

First: CC(C)c1nc2cc(C(=O)NC(C)c3cnn(C)c3)ccc2o1 (stereo not given)
Second: COc1ccc(CNC(=O)c2ccc3oc(C(C)C)nc3c2)cc1
The inhibition of the first is lower: -0.03% for the first, 3.41% for the second.

Compared with `Cc1ccc(N/N=C2\COC(C)(C)CC2=O)cc1`, `Cc1nc2cc(NCc3cccs3)ccc2n1C` is higher in inhibition: -0.09% for the first, 2.41% for the second.

Compared with `COc1cccc2cc(C(C)N(CCCN3CCOCC3)C(=O)Nc3ccc(Cl)cc3)oc12` (stereo not given), `COc1cc2c(cc1OC)/C(=C/C(=O)c1ccc(NC(C)=O)cc1)NCC2` is higher in inhibition: -0.37% for the first, -0.03% for the second.

Going from `C#CCN1CC(C)/C(=N/O)CC1C` (stereo not given) to `CCC(CC)c1nnc(NC(=O)C2=COCCO2)s1`, the inhibition rises from 0.13% to 1.13%.

Going from `O=C(O)C1CCCN1S(=O)(=O)c1ccc(Br)cc1` (stereo not given) to `NS(=O)(=O)c1ccc2nc(NC(=O)CS(=O)(=O)c3ccc(F)cc3)sc2c1`, the inhibition rises from 0.15% to 0.31%.

First: O=C(Nc1cccc(F)c1)c1coc(=O)c(Br)c1
Second: O=C(Nc1ccccc1)N1CCN(Cc2nc3ccccc3c(=O)[nH]2)CC1
The inhibition of the first is higher: 0.24% for the first, -0.16% for the second.

Going from `N/C(=N\OC(=O)Cc1ccc([N+](=O)[O-])cc1)c1ccccn1` to `N/C(=N\OC(=O)CC1CCCCC1)c1ccccc1`, the inhibition falls from 0.83% to -0.16%.

Going from `COCC(=O)N[C@@H]1C[C@@H]2O[C@@H](CO)CC[C@@H]2O[C@@H]1CCc1ccc(-c2ccccc2)cc1` to `COc1ccc(CNC(=O)CSc2n[nH]c(N)n2)cc1OC`, the inhibition rises from -0.14% to -0.05%.

First: CSc1nc2nc3c(c(=O)n2[nH]1)CCC3
Second: COc1ccnc(NC(=S)N2CCN(c3ncc(C(F)(F)F)cc3Cl)CC2)c1
The inhibition of the first is higher: -0.21% for the first, -0.4% for the second.

Compared with `CC(C)(C)C(c1nc2ccccc2[nH]1)n1c(Cc2csc3ccccc23)nc2ccccc21` (stereo not given), `C=CCOC/C=C/C#CCN(CC=C)Cc1ccc(OC)cc1OC` is lower in inhibition: 0.83% for the first, -0.5% for the second.

For `C=CCn1c(SCC(=O)Nc2ccc(NC(C)=O)cc2)nc2sc(C)c(C)c2c1=O`, the inhibition was 4.82% (active).
For `CN1C(=O)/C(=C/C=C2\SCCN2C)OC1=S`, the inhibition was 3.87% (active).
With `Clc1ccc(-c2cc(-c3ccccn3)on2)c(Cl)c1` the inhibition was 3.68% (active).
For `Cc1cc(N)n2nc(-c3ccc(C(C)(C)C)cc3)cc2n1`, the inhibition was 5.95% (active).
For `COC(=O)c1ccc(CNC(=O)c2ccc3oc(C(C)C)nc3c2)cc1`, the inhibition was 4.25% (active).
For `COc1ccc(N/N=C2/CCCCC2=O)cc1`, the inhibition was 4.31% (active).
For `CC(C)c1ccc(Nc2nnc(SCC(=O)c3nnc(-c4ccccc4)o3)s2)cc1`, the inhibition was 5.21% (active).
For `CC1CN/C(=C\C(=O)c2ccc(Br)cc2)C(=O)N1` (stereo not given), the inhibition was 4.26% (active).
In the case of `Cc1nc2cc(NC(=O)Nc3cccc(F)c3)ccc2n1C`, the inhibition is reported as 5.18% (active).
With `N/C(=N\OC(=O)CCC1CCCCC1)c1ccccn1` the inhibition was 4.25% (active).
With `O=c1c2c(nc3cc(-c4cccc(Cl)c4)[nH]n13)CCCC2` the inhibition was 13.9% (active).
For `Cc1cc(C)nc(Nc2n[nH]c(-c3ccccc3N)n2)n1`, the inhibition was 4.12% (active).
For `COc1ccc(CNC(=O)COc2ccccc2C(=O)c2cnn(-c3ccccc3)c2)cc1OC`, the inhibition was 4% (active).
For `NS(=O)(=O)c1ccc2nc(NC(=O)C3=COCCO3)sc2c1`, the inhibition was 9.6% (active).
